This is part of a sample that, as a whole, favours compounds with a hit. Of some 79,000 tested, about 15% had one in any assay. Cut-off read from the data, not from the text of the source: active = growth inhibition above about 70%; inactive = the rest.
Experiments:
[1] = NCI Yeast Anticancer Drug Screen. Data for the rad50 strain (AID 155);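 note: 0% = growth of vehicle-only cultures of the same strain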; settings: S. cerevisiae rad50 strain growth inhibition; at 50.0 µM; hits give high values
In short: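 A DNA repair-deficient yeast mutant serves as the test organism; compound-induced growth inhibition is calculated against vehicle-treated cells.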

[2] = NCI Yeast Anticancer Drug Screen. Data for the mec2-1 strain (AID 157); settings: S. cerevisiae mec2-1 strain, at 50.0 µM, hits give high values
In short: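 mec2-1 yeast strain, carrying an alteration in DNA damage repair or cell cycle control, was exposed to compounds; growth inhibition was measured relative to vehicle-treated controls.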

[3] = NCI Yeast Anticancer Drug Screen. Data for the sgs1 mgt1 strain (AID 161);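 note: 0% = growth of cultures given vehicle only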; settings: S. cerevisiae sgs1 mgt1 strain, at 50.0 µM, hits give high values
In short: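 Growth of a repair-deficient yeast mutant was monitored after compound treatment and expressed as inhibition relative to vehicle-treated cultures.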

[4] = NCI Yeast Anticancer Drug Screen. Data for the cln2 rad14 strain (AID 165);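 note: 0% = growth equal to vehicle treated cultures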; settings: S. cerevisiae cln2 rad14 strain, at 50.0 µM, hits give high values
In short: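 Yeast carrying cln2 and rad14 alterations (cell cycle control and DNA damage repair) were exposed to compounds. Growth inhibition was measured against vehicle-treated controls.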

[5] = NCI Yeast Anticancer Drug Screen. Data for the bub3 strain (AID 167); settings: S. cerevisiae bub3 mutant strain, at 50.0 µM, hits give high values
In short: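 Inhibition values come from growth of compound-treated mutant yeast normalised to vehicle-treated controls.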

[6] = NCI Yeast Anticancer Drug Screen. Data for the mlh1 rad18 strain (AID 175); settings: S. cerevisiae mlh1 rad18 strain growth inhibition; at 50.0 µM; hits give high values
In short: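 Growth inhibition of the yeast strain was measured after compound exposure and expressed relative to vehicle-treated controls. The strain carries defined defects in DNA damage repair.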

Measured: growth inhibition

O=C(CCN1CCCCC1)c1cc2cc([N+](=O)[O-])ccc2oc1=O
inactive: [1] 55.1% | [2] 29.6% | [3] 23.2% | [4] -17.8% | [5] 47% | [6] 32.6%

CC(O)C(N=Cc1ccccc1[O-])C(=O)[O-].CC(O)C(N=Cc1ccccc1[O-])C(=O)[O-].[Co+2] (stereo unspecified)
inactive: [1] -7% | [2] -2.05% | [3] -16.6% | [4] 4.4% | [5] 7.65% | [6] -25.9%

C(=C\c1ccccn1)/c1ccc(/C=C/c2ccccn2)cc1
inactive: [1] -31.2% | [2] 18.6% | [3] 8.3% | [4] -26.8% | [5] 3.25% | [6] 13.7%

NC(=S)SCCC(=O)N1CCCC1
inactive: [1] -1.25% | [2] -10.1% | [3] -9.55% | [4] -19.6% | [5] -7.35% | [6] -1.7%

CCOC(CN=Cc1cccc2ccccc12)OCC
inactive: [1] -26.4% | [2] -1.4% | [3] -11.8% | [4] 46.7% | [5] -3.55% | [6] 18.6%

O=C(/C=C(\C(=O)c1ccccc1)c1ccccc1)c1ccc(Cl)cc1
inactive: [1] -12% | [2] 8.5% | [3] -4.45% | [4] 1.05% | [5] -13.1% | [6] -24.6%

COC(=O)CCCCC#CCCCCC(=O)OC
inactive: [1] 3.25% | [2] 38.6% | [3] -4.65% | [4] -2.6% | [5] 12.2% | [6] 12.9%

COC(=O)c1ccc(C(=O)OC)c(O)c1O
inactive: [1] 11.3% | [2] 27.9% | [3] 8.85% | [4] -2.85% | [5] 12.8% | [6] 16.4%

CCCCCCCC/C=C\CCCCCCCC(=O)N1CCN(C(=O)CCCCCCC/C=C/CCCCCCCC)C1
inactive: [1] 20.4% | [2] -13.3% | [3] 4.05% | [4] 16.4% | [5] 0.15% | [6] -8.35%

CCOc1ccc(/C(O)=C/c2nc3ccccc3nc2/C=C(\O)c2ccc(OCC)cc2)cc1
inactive: [1] -2.1% | [2] -13.7% | [3] 16.4% | [4] -0.75% | [5] 36% | [6] 13.6%

CC1(C)OC2OC(COC(=O)c3ccccc3)C(N3C(=O)c4ccccc4C3=O)C2O1 (stereo unspecified)
inactive: [1] 58.2% | [2] 9% | [3] 64.1% | [4] 30.1% | [5] 40.4% | [6] 49%

COC(c1ccc(C(C)(C)C)cc1)(c1ccc(C(C)(C)C)cc1)c1cc(C(O)(c2cc(C(OC)(c3ccc(C(C)(C)C)cc3)c3ccc(C(C)(C)C)cc3)c(C)cc2C)c2cc(C(OC)(c3ccc(C(C)(C)C)cc3)c3ccc(C(C)(C)C)cc3)c(C)cc2C)c(C)cc1C
inactive: [1] -26.8% | [2] -12.7% | [3] -12.8% | [4] 13.8% | [5] -17.8% | [6] -9.05%

CC/C(C)=N\NC(=O)CC(=O)N/N=C(/C)CC
inactive: [1] -8.35% | [2] 1.45% | [3] -7% | [4] -61.6% | [5] -4% | [6] -17.1%

CC1(C)C(=O)/C=C\C(=O)C(C)(C)C(=O)/C=C\C(=O)C(C)(C)C2=CC=C(O2)C(C)(C)C(=O)/C=C\C1=O
inactive: [1] 14.9% | [2] 12.2% | [3] -2.4% | [4] 20.9% | [5] 7.9% | [6] 14.4%

CC(CN(C)C)Oc1ccc2c(c1)C(=O)C(C)C2 (stereo unspecified)
inactive: [1] -25.6% | [2] -5.25% | [3] 4.85% | [4] -28.9% | [5] 22.1% | [6] -22.6%

CC(=O)OC1(C#N)CCCCC1
inactive: [1] 5.7% | [2] -2.3% | [3] -7.05% | [4] 23.1% | [5] 4.8% | [6] 14.4%

Cc1ccc(Cc2cc(=O)[nH]c(=O)[nH]2)cc1
inactive: [1] 0.2% | [2] -8.25% | [3] -13.2% | [4] -76.5% | [5] 2.7% | [6] 5.4%

Cc1cc2c(=O)cc(-c3ccc(Cl)cc3Cl)oc2c(C(=O)O)c1C
inactive: [1] -19.6% | [2] 10.9% | [3] 9% | [4] 23.6% | [5] 11.6% | [6] 29.5%

O=C(c1ccc(Br)cc1)C(C(c1ccccc1)N1CCOCC1)N1CCOCC1 (stereo unspecified)
inactive: [1] 3.1% | [2] -1.1% | [3] -9.6% | [4] -19.5% | [5] -20.6% | [6] 31.9%

CC(=O)OC1OCCCC1Cl (stereo unspecified)
inactive: [1] -8.95% | [2] -27.9% | [3] -7.75% | [4] -3.2% | [5] -30.8% | [6] 10.3%

CCN(CC)C(=O)C1C(C=C(C)C)C1(C)C (stereo unspecified)
inactive: [1] 6.95% | [2] 20.4% | [3] 12.2% | [4] 5.3% | [5] -10.1% | [6] 7.55%

CCCCOC(=O)c1ccccc1
inactive: [1] -7% | [2] 13.7% | [3] -10.2% | [4] -2.8% | [5] -1.4% | [6] 18.1%

Cc1c[nH]c2nc(C)n(-c3ccccc3F)c(=N)c12
inactive: [1] -8.5% | [2] -2.75% | [3] -9.35% | [4] -8.7% | [5] -10.8% | [6] -0.95%

COC(=O)c1ncn(Cc2ccccc2)c1O (tested in a mixture with another compound)
inactive: [1] 8.7% | [2] -2.2% | [3] 8.55% | [4] 16.3% | [5] 8.15% | [6] 36%

C1C[OH+]CC[OH+]CCNCC[OH+]CC[OH+]CCN1.Cl.[Cl-].[Pt+4]
inactive: [1] 8.7% | [2] -9.3% | [3] 6.25% | [4] 10.4% | [5] -3.65% | [6] 7%

CSCCC(N)=O
inactive: [1] -10.2% | [2] -6.95% | [3] 9.8% | [4] 0.05% | [5] -16.8% | [6] 2.9%

O=c1oc2ccccc2c(O)c1[N+](=O)[O-]
inactive: [1] 10.6% | [2] -11.2% | [3] -6.4% | [4] 2.7% | [5] -7.15% | [6] 3.65%

CSc1[nH]c2ncnc(Cl)c2c1C#N
inactive: [1] 23.6% | [2] 10.3% | [3] 15.9% | [4] -21.8% | [5] -27.3% | [6] 21.7%

CCC(=O)N(C)C1(C#N)CCCCC1
inactive: [1] 29.4% | [2] -42.9% | [3] 13% | [4] 0.1% | [5] 4.85% | [6] 24.2%

CCNS(=O)(=O)c1cc(C(=O)O)cc(C(=O)O)c1
inactive: [1] 6.9% | [2] -7.6% | [3] -4.95% | [4] -28.9% | [5] -5.55% | [6] 0.15%

COc1ccc2c(c1)CC[C@@H]1[C@@H]2CC[C@]2(C)[C@H](S)CC[C@@H]12
inactive: [1] -3.45% | [2] -15.7% | [3] 21.4% | [4] -41% | [5] 18.1% | [6] -7.3%

CC(=O)N(C)CC(c1c(C)[nH]c2ccccc12)c1c(C)[nH]c2ccccc12
inactive: [1] 15.3% | [2] -12.3% | [3] 2.2% | [4] -4% | [5] 18% | [6] 40.7%

CCN(CC)c1ccc2c(c1)C(O)c1ccccc1-2 (stereo unspecified)
inactive: [1] -3.75% | [2] -20.4% | [3] -5.7% | [4] -12.4% | [5] 14.4% | [6] 17.6%

C=CC(=O)OCCC#N
inactive: [1] 9% | [2] 18.8% | [3] 1.3% | [4] 2.8% | [5] 15.1% | [6] 5.45%

Cc1ccccc1N(CCC#N)C1=NN(C(=O)CC(=O)Nc2ccc(Cl)cc2)C(c2ccccc2)C1 (stereo unspecified)
inactive: [1] 6.35% | [2] -9.05% | [3] -0.2% | [4] 15% | [5] -16.1% | [6] -5.35%

CC(C)N=C(c1ccccc1)N(O)c1ccccc1
inactive: [1] -0.4% | [2] 3.15% | [3] -0.75% | [4] -10.3% | [5] 4.2% | [6] 5.05%

Brc1ccc2c[n+]3ccccc3cc2c1
inactive: [1] 11.9% | [2] 7.35% | [3] 12% | [4] -31.9% | [5] 24.2% | [6] 9.4%

CC(=O)OCCOCNC(=S)N/N=C/c1ccc([N+](=O)[O-])s1
inactive: [1] 35.4% | [2] -5.2% | [3] 23.9% | [4] 32.5% | [5] 2.7% | [6] 12.6%

CN1C2CCC1C1N=NN(c3cc(C(F)(F)F)cc(C(F)(F)F)c3)C1(N1CCOCC1)C2 (stereo unspecified)
inactive: [1] -20.9% | [2] -9.6% | [3] -27.7% | [4] 0.35% | [5] -11.9% | [6] -21.8%

Cc1cc(C(=O)NN)no1
inactive: [1] -4.75% | [2] -4.4% | [3] -3.9% | [4] -10.4% | [5] -7.15% | [6] -8.15%

O=Cc1c2c(cc3c1CC1(C3)Cc3cc4c(c(C=O)c3C1)CCC4)CCC2
inactive: [1] -26.4% | [2] -40.1% | [3] -25.9% | [4] 3.7% | [5] 26.8% | [6] 1.35%
